An excerpt weighted towards active compounds, which were near 5.4% of everything screened.
VP16 counter: Gal4-VP16 reporter inhibition counter-screen; Drosophila S2 Gal4-VP16 UAS-luciferase, luminescence, 20 h; Potency, µM (titrated, usually from 53.6 µM), for the others: at the top dose activity, negative = inhibition, hits mostly inhibitors; hit rate 3.5% among 310,000; AID 2546;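 note: Gal4-VP16 expression switched on by copper sulfate through the metallothionein promoter; potency is the fitted concentration of half-maximal effect; % is set by controls: 0 for no effect and ±100 for the full control effect; nearly all actives have a fitted effect of over 50% in size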
RORgamma inh: ROR gamma (mouse) transcription inhibition; P51450; Drosophila S2 Gal4-RORgamma UAS-luciferase reporter, 20 h; Potency, µM (titrated, usually from 53.6 µM), for inactives: at the top dose activity change, negative = inhibition, most hits filed as inhibitors; hit rate 5.4% among 310,000; AID 2551; note: potency is the fitted concentration of half-maximal effect; % is set by controls: 0 for no effect and ±100 for the full control effect; nearly all actives have a fitted effect of over 60% in size
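Luminescence from a UAS-regulated Photinus luciferase reporter in stably transfected Drosophila Schneider cells is measured; decreased signal marks ROR gamma inhibition. Fusion expression is induced by 700 uM copper sulfate for 20 hr.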
CtBP-E1A inh: CtBP/E1A binding inhibition. AlphaScreen GST-E1A/His-CtBP binding, 1536-well; hits give low values. activity change, % (no concentration beside the values). hit rate 0.49% among 340,000. AID 651724; in the data active = activity change below about -65%; inconclusive = mostly about -30% to -63%; note: % is set by controls: 0 for no effect and ±100 for the full control effect
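AlphaScreen with 125 nM GST-E1A and 125 nM His-CtBP (5X stocks) in Tris pH 8.0, 300 mM NaCl, BSA, Tween 20, TCEP. Compounds preincubated 2 h at 37 deg C, then glutathione donor/nickel acceptor beads added for 1 h at 37 deg C in dark.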
Six1-Eya2 blk: blocks human Six1 binding to Eya2; Q15475+O00167; AlphaScreen GST-Six1/His-Eya2 binding, biochemical; hits give low values; activity change, % (no concentration beside the values); hit rate 0.56% among 360,000; AID 651725; in the data active = activity change below about -65%; inconclusive = mostly about -30% to -63%; note: % is set by controls: 0 for no effect and ±100 for the full control effect
Target sequence (O00167 whole entry, looked up): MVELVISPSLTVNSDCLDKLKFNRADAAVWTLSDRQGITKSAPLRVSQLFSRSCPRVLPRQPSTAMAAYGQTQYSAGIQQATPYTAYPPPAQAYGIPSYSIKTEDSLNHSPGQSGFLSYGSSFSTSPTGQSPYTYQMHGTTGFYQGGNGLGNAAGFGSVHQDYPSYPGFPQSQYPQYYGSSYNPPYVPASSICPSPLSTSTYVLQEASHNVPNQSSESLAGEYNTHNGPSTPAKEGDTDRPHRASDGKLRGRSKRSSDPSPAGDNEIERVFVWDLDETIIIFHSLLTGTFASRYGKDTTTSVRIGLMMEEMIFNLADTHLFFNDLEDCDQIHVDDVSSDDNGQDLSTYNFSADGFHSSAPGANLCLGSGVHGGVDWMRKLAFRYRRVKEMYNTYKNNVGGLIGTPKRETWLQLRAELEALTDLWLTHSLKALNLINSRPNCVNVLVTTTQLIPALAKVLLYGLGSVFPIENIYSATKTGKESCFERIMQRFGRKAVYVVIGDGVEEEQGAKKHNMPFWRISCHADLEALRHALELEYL
Target sequence (Q15475 whole entry, looked up): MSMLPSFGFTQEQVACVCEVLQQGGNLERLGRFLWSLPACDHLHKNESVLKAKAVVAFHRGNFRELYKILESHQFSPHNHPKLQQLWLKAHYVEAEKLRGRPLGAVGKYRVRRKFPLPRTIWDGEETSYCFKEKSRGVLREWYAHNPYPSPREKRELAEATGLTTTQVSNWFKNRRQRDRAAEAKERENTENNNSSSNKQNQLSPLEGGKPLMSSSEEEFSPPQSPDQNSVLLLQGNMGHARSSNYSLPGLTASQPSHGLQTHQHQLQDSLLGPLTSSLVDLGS
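AlphaScreen with GST-Six1 and His-Eya2 (5X mix: 250 nM and 500 nM), glutathione donor and nickel acceptor beads; buffer 50 mM Tris pH 8.0, 300 mM NaCl, 1 mM TCEP; 1 h at 37 C in the dark.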
p53 reactivation: re-activators of mutant p53; hit rate 0.063% among 320,000; Potency, µM (highest dose often 92.2 µM), without a hit: top-dose activity change, positive = activation, usual class: activators; H1299 p53-A138V BP100-luciferase reporter, luminescence, 24 h; AID 504706; note: potency is the fitted concentration of half-maximal effect; % of control where 0% means no effect; nearly all actives have a fitted effect of over 45% in size
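H1299 (p53-null), stable ts p53-A138V + BP100-Luc; 1000 cells/well, Opti-MEM/10% FBS; cpd 4 pt, 1:5; 24 h, 37 deg C, 5% CO2; detection reagent 10 min RT; luminescence.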
* marks the source's active call; other numbers are inactive results; u = inconclusive; x = not tested or not shown; [ ] = another dose, or the depositor's remark. Unless noted, calls come from the whole dose curve; as a rule, active = well fitted curve in the direction sought with a large enough effect; inconclusive = small, poorly fitted or top-dose-only effect, or another doubt; inactive = no such curve, though single readings can be large; an effect the other way counts as inactive or inconclusive.

SMILES	VP16 counter	RORgamma inh	CtBP-E1A inh	Six1-Eya2 blk	p53 reactivation
O=C(Cc1ccc(F)cc1)NCC1CCCO1 (configuration not stated)	-21.2%	11.2µM*	-1.8	0.0	-0.6%
CCc1ccc(CSc2nccn2-c2ccccc2)cc1	-27.8%	8.91µM*	-21.3	u	2.6%
Cc1oc(-c2cccc(Cl)c2)nc1CSCC(=O)O	5.01µM*	10µM*	2.2	-2.5	-7.6%
O=c1c2c(-c3ccccc3)csc2ncn1/N=C/c1ccc(O)c([N+](=O)[O-])c1	-5.0%	17.4%	x	1.5	0.1%
C/C(=N\NC(=S)NCc1ccccc1)c1cccs1	2µM*	0.447µM*	-15.1	1.2	24.6%
Cc1cccc(-n2c3nc(=O)[nH]c(=O)c-3cc3cc([N+](=O)[O-])ccc32)c1	u	u	-11.0	-14.6	-12.0%
CCOC(=O)OCC1OC(C#Cc2ccccc2)C=CC1OC(=O)OCC (configuration not stated)	-1.4%[10 µM]	-6.5%[10 µM]	x	x	x
COC(=O)c1c(NC(=O)COC(=O)c2ccc(O)cc2)sc2c1CCCCC2	17.8µM*	u	-5.0	-5.3	1.2%
O=c1cc(O)c2sc3nc(-c4cccnc4)cc(C(F)(F)F)c3c2[nH]1	10.3%	4.5%	-3.3	u	-0.2%
Cc1cc(C)c(S(=O)(=O)N(C)CC(=O)NCc2ccncc2)c(C)c1	-11.3%	12.9%	2.2	-0.5	-0.8%
CC1C(c2ccccc2)N(C)C(c2ccccc2)C(C)C1(O)C#Cc1ccccc1 (configuration not stated)	u	15.8µM*	-2.7	-0.8	5.7%
COc1cc([N+](=O)[O-])cc(/C=N/NC(=O)Cn2cncn2)c1O	-3.8%	u	x	-90.4*	2.3%
Cc1cc2c(N=O)c(NO)ccc2[nH]1	3.16µM*	5.01µM*	-11.5	-3.5	u
O=C(N/N=C/c1ccccn1)c1ccc([N+](=O)[O-])cc1	-13.0%	0.6%	-21.9	-11.6	-1.9%
Cc1ccc2c(c1)c1nnc(SCC(=O)N3CCCc4ccccc43)nc1n2CC(=O)O	-3.6%	20.9%	-88.1*	-77.8*	14.7%
Cc1ccccc1OCCC(=O)Nc1ccc2c(C)cc(=O)oc2c1	-0.4%	-1.3%	-0.1	-1.7	8.0%
CN(C)S(=O)(=O)c1ccc(Cl)c(NC(=O)COC(=O)/C=C/c2ccco2)c1	22.5%	-0.6%	7.0	-5.8	-0.8%
Fc1ccc(CNC(=S)Nc2ccccc2Cl)cc1	u	11.2µM*	2.0	-1.4	-1.7%
C/C(Cn1nnc([N+](=O)[O-])n1)=N\NC(=O)c1ccccc1	u	10µM*	8.7	-0.3	u
Cc1ccc(C2C3=C(CC(C)(C)CC3=O)NC3=C2C(=O)c2ccccc23)cc1 (configuration not stated)	u	13.4%	u	u	-9.9%
S=c1[nH]nc(CSCCOc2ccccc2)o1	-11.5%	u	-22.7	-1.8	-3.0%
CC1=C(C)C(c2ccccc2)NC(=S)N1 (configuration not stated)	-93.3%	5.01µM*	-4.7	-9.2	1.9%
Cc1ccc(NC(=S)NNC(=O)c2c([N+](=O)[O-])c(C)nn2C)cc1	-19.4%	12.6µM*	9.0	2.5	-1.3%
Cc1c(C(=O)Nc2ccc(-c3nnc4n3CCCCC4)cc2)oc2ccc(Br)cc12	-11.3%	15.8%	-5.1	1.7	5.8%
Cc1[nH]nc(-c2ccc(O)cc2O)c1-c1ccc(Cl)cc1	22.4µM*	12.6µM*	-12.1	-6.3	-8.8%
SMILES	VP16 counter	RORgamma inh	CtBP-E1A inh	Six1-Eya2 blk	p53 reactivation
COc1ccc(-c2ccc(C(=O)NCc3ccco3)c3occc23)c(C)c1	x	x	-23.6	-5.2	x
CC(=O)Nc1ccc(NC(=S)NC(=O)C2CCCC2)cc1	0.1%	14.8%	9.7	5.9	-1.6%
C=CCNC(=S)Nc1cc(C)ccn1	3.98µM*	1µM*	-7.5	6.1	13.5%
Cc1ccccc1NC(=O)C(=O)NCc1ccccn1	3.1%[0.365 µM]	-30.6%	-0.9	-0.2	7.6%
CC1C/C(=N/Nc2ccc([N+](=O)[O-])cc2[N+](=O)[O-])CC(C)(C)C1 (configuration not stated)	-1.0%	5.5%	-29.6	u	-4.6%
CCc1c(C)c(C#N)c2nc3ccccc3n2c1Cl	7.3%	2.82µM*	x	x	-13.7%
CC(C)(C)NC(=O)C(c1ccncc1)N(Cc1ccco1)C(=O)c1ccc(-c2ccccc2)[nH]1 (configuration not stated)	17.8µM*	7.08µM*	0.0	-21.4	-6.1%
CCOC(=O)Cc1csc(NC(=S)NC(=O)c2cc(OC)c(OC)c(OC)c2)n1	3.7%	u	x	-10.6	0.6%
O=C(C1Cc2ccccc2CN1C(=O)c1ccccc1)N1CCN(c2ccccc2)CC1 (configuration not stated)	5.0%	11.5%	0.8	-8.1	0.7%

High-throughput results as filed in PubChem BioAssay.
